In the library only some 2.9% were active in any assay of this set; here they are far more common.
PLCg1 inh – inhibitors of human phospholipase C gamma1; P19174; purified PLC-gamma1, fluorogenic substrate, fluorescence; inhibition, % at 12.2 µM; actives 0.84% (n = 370,000); in the data active = inhibition above about 9.5%
PLC-beta3 inh – blocks human PLC-beta3 enzyme activity; Q01970; Purified PLC-beta3, fluorogenic substrate, fluorescence; inhibition, % at 12.2 µM; actives 0.18% (n = 370,000); AID 720704; in the data active = inhibition above about 11%;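 also: 0% = median of compound wells on plate and 100% = full blocker control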
ADAM10 inh – inhibitors of human ADAM10 | O14672 | AID 720582 | inhibition, % at 7 µM | actives 0.62% (n = 370,000) | recombinant ADAM10, EDANS/DABCYL FRET peptide cleavage, 3 h;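 active = inhibition above a per-campaign cutoff equal to the mean of compounds falling between control-based bounds plus 3 SD, cut at about 20% in these data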;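 also: 0% = DMSO wells while the 100% control is not disclosed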
KLK7 zymogen act – proKLK7 (human) activation, primary screen | purified proKLK7, EDANS-DABCYL substrate fluorescence; 100% is mature enzyme control, 0% vehicle | activation, % at 7 µM | actives 0.9% (n = 370,000) | AID 652039;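 active = activation above the mean of all tested compounds plus 3 SD, computed per campaign excluding outliers beyond control limits, cut at about 13% in these data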
Target sequence (P49862 whole entry, looked up): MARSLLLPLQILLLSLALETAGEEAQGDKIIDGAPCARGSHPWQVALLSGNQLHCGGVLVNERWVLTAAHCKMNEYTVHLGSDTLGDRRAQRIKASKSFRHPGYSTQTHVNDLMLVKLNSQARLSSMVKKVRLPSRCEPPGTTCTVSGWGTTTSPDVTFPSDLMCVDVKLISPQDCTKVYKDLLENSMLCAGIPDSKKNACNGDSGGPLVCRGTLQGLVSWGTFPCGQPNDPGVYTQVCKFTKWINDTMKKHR
ADAM17 inh – inhibitors of human ADAM17; P78536; actives 0.83% (n = 370,000); recombinant ADAM17, EDANS/DABCYL FRET peptide cleavage; inhibition, % at 6.95 µM;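 active = inhibition above the mean of compounds lying between control limits plus 3 SD, set per campaign, cut at about 8.5% in these data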;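 also: 0% = DMSO-only wells as the low control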
proKLK7 act conf – proKLK7 activation, confirmation | purified proKLK7, EDANS-DABCYL substrate fluorescence; scaled: vehicle 0, mature enzyme 100 | shares compounds with KLK7 zymogen act | actives 68% (n = 3,200) | activation, % at 7 µM;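 active = activation, as change over the incubation, above the mean of all tested compounds plus 3 SD, cut at about 13% in these data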
EDANS-DABCYL int – counter-screen for kallikrein-7 activators: EDANS-DABCYL optical interference. shares compounds with KLK7 zymogen act. EDANS-DABCYL substrate fluorescence interference, no enzyme, 4 h; solvent 0%, active enzyme control 100%. activation, % at 7 µM. actives 80% (n = 3,200). AID 686952;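 active = activation above the all-compound mean plus 3 SD, ignoring values outside control-based bounds, cut at about 4.8% in these data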;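 also: value is the 4 h activation minus the activation read at time zero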
K7 EDANS ctr – counter-screen for kallikrein-7 activators: EDANS-DABCYL interference, dose response. EC50, µM. shares compounds with KLK7 zymogen act. actives 20% (n = 250). EDANS-DABCYL peptide fluorescence interference, no enzyme;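 active = compounds that raise the fluorescence signal in this interference counterscreen, with EC50 at or below 10 µM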;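 also: intact quenched peptide substrate alone read at 355 nm excitation and 520 nm emission; signal is fluorescence gain from T0 to T4 after four hours at room temperature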
Active calls of the source: *; i = inactive; . = no result shown.

SMILES	PLCg1 inh	PLC-beta3 inh	ADAM10 inh	KLK7 zymogen act	ADAM17 inh	proKLK7 act conf	EDANS-DABCYL int	others
Cc1ccc(-c2nc3ccccc3c(=O)n2CCCn2ccnc2)cc1	-1	-3	-14	0	-6	.	.
CNc1cncc(-c2ccc(O)cc2)n1	-247	-300	i	41*	i	19*	19*
CCc1nnc(NC(=O)C2CC(=O)N(CCc3ccc(F)cc3)C2)s1 (stereo not given)	3	-5	-3	1	3	.	.
Cc1c(C#N)c(=O)c(-[n+]2ccccc2)c([S-])n1-c1ccc(Cl)cc1	1	-3	2	0	-1	.	.
CCOC(=O)c1c(NC(=O)C2=C(C)NC(=S)NC2c2ccc(C)cc2)sc(C)c1C (stereo not given)	-390	-416	-65	-59	-15	.	.
COc1cc(C(=O)OCC(=O)N2CCCCC2C)ccc1OCc1c(C)noc1C (stereo not given)	-3	2	3	0	0	.	.
COc1cc2sc3cc(NCC[C@@H]4CCCN4C)ccc3c(=O)c2cc1OC	-474	i	i	21*	-284	-68	-65
COc1ccc(CCNC(=O)c2sc(=S)n(C)c2N)cc1	3	1	12	15*	1	15*	13*
CC1(c2cccc(Br)c2)NC(=O)N(CC(=O)c2ccc3c(c2)OCCO3)C1=O (stereo not given)	-1	-10	0	0	0	.	.
Cc1nccc(-c2sc(-c3cccs3)nc2C)n1	i	i	i	41*	i	20*	21*
COc1ccc(-c2csc(-c3ccc(C(=O)O)cc3)n2)cc1	-380	-406	-479	22*	-133	35*	53*
Cc1ccc(C)c(OCCC(=O)Nc2cc(S(=O)(=O)N3CCCCC3)ccc2C)c1	2	5	-8	0	0	.	.
Cc1ccc2nc(NCC(=O)O)nc(-c3ccccc3)c2c1	i	i	i	14*	-167	28*	15*	K7 EDANS ctr=>70
CC1CC(Nc2ccccc2)=CC(=O)O1 (stereo not given)	-210	-246	-477	4	-188	.	.
Cc1ccc(C)c(-n2c3nc(=O)n(C)c(=O)c-3cc3ccccc32)c1	-313	-448	i	28*	-337	15*	23*
O=C(Nc1nccs1)c1cc(-c2ccco2)nc2ccccc12	-248	-282	-199	15*	-56	1	-2
COc1cc(/C=N/NC(=O)Cc2ccccc2)cc([N+](=O)[O-])c1O	5	-2	7	0	2	.	.
O=c1oc2c(CN3CCOCC3)c(O)ccc2c2c1CCCC2	i	i	i	52*	i	69*	64*
Cc1cccc(OCCC(=O)Nc2ccc(C)c(S(=O)(=O)N3CCOCC3)c2)c1	5	-8	4	0	0	.	.
CCCCN(CC)CCNC(=O)c1cc2c(=O)n(CC)c3ccccc3c2s1	-96	-141	i	14*	-256	-1	-3
O=S(=O)(NC1CCCCCCC1)c1ccc(F)cc1	-1	-2	-8	0	-5	.	.
CN(C)CCNc1ccc2ncn3c4ccc(O)cc4c(=O)c1c23	i	i	-13	72*	-4	57*	50*
CCN(C(=O)COC(=O)/C=C/c1cnc2ccccc2n1)c1ccccc1	-1	1	-8	1	-2	.	.
Cn1c(=O)c2c(C(=O)O)cc(-c3ccccc3)nc2n(Cc2ccccc2)c1=O	-48	-79	-66	38*	-27	59*	65*
